# Records with an inconclusive call do not appear. Entries that show only a call come without a potency. Unmarked numbers belong to inactive results. Calls of active or inactive are those of the source. Unless noted, calls follow the shape of the dose curve; as a rule, active = well fitted curve in the direction sought with a large enough effect in the repeat runs; inconclusive = weak or mixed curves; inactive = no such curve, though single readings can be large; an effect the other way counts as inactive or inconclusive.
# Tests used:
# [1] = qHTS assay to identify small molecule antagonists of the thyroid receptor (TR) signaling pathway (AID 743065); also: series mostly up to about 70 µM; nearly all actives have a fitted effect of over 55% in size
# In short: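 GH3.TRE-Luc rat pituitary cells carrying two TR response elements driving luciferase were plated for 4 h, given compound plus 1 nM T3 (final), and incubated 23.5 h at 37 C. ONE-Glo luminescence measured reporter inhibition; CellTiter-Fluor fluorescence tracked cytotoxicity.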
# [2] = test system: thyroid hormone receptor (rat, GH3 cells); test: qHTS assay to identify small molecule agonists of the thyroid receptor (TR) signaling pathway (AID 743066; calls by dose curve)
# [3] = molecular target: Estrogen receptor (Homo sapiens) (UniProt P03372); test: qHTS assay to identify small molecule antagonists of the estrogen receptor alpha (ER-alpha) signaling pathway (AID 743069; active = well fitted curve in the direction sought with a large enough effect in the signal ratio in the repeat runs, not every such curve was filed as active; the % refers to the signal ratio)
# In short: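 HEK293 cells stably carrying an ER-alpha-UAS-bla beta-lactamase reporter were pre-cultured overnight in 2% charcoal-stripped FBS medium. Test compounds in DMSO were added together with 17beta-estradiol for 18 hr at 37C. Read-out was fluorescence after 2 hr with LiveBLAzer B/G FRET substrate at room temperature.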
# [4] = qHTS assay to identify small molecule antagonists of the estrogen receptor alpha (ER-alpha) signaling pathway - cell viability counter screen (AID 743074; calls by dose curve; also: nearly all actives have a fitted effect of over 45% in size)
# [5] = molecular target: Estrogen receptor (Homo sapiens) (UniProt P03372); test: qHTS assay to identify small molecule agonists of the estrogen receptor alpha (ER-alpha) signaling pathway (AID 743075; calls by dose curve)
# [6] = molecular target: Estrogen receptor (Homo sapiens) (UniProt P03372); test: qHTS assay to identify small molecule agonists of the estrogen receptor alpha (ER-alpha) signaling pathway using the BG1 cell line (AID 743079); also: nearly all actives have a fitted effect of over 20% in size
# [7] = qHTS assay to identify small molecule antagonists of the estrogen receptor alpha (ER-alpha) signaling pathway using the BG1 cell line (AID 743080; calls by dose curve;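 also: BG1 cells stimulated with 17beta-estradiol alongside compound; nearly all actives have a fitted effect of over 25% in size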; also: potency is read from the fitted curve at half-maximal effect)
# In short: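 BG1Luc4E2, endogenous ER-alpha, 4xERE-luc; 5 d charcoal-stripped FBS, phenol red free; 24 h plating; cpd + 17beta-estradiol 21.5 h, 37 C/5% CO2; CellTiter-Fluor viability 30 min, then ONE-Glo luciferase 30 min RT.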
# [8] = qHTS assay to identify small molecule antagonists of the estrogen receptor alpha (ER-alpha) signaling pathway using the BG1 cell line - cell viability counter screen (AID 743081);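 also: compound given together with 17beta-estradiol as the ER stimulus; series mostly up to about 70 µM; nearly all actives have a fitted effect of over 45% in size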
# [9] = molecular target: Aromatase (Homo sapiens) (UniProt P11511); test: qHTS assay to identify aromatase inhibitors (AID 743083); also: series mostly up to about 70 µM; nearly all actives have a fitted effect of over 55% in size
# [10] = qHTS assay to identify aromatase inhibitors - cell viability counter screen (AID 743084);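 also: cells stimulated with testosterone during compound exposure; nearly all actives have a fitted effect of over 55% in size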
# Aromatase (Homo sapiens), sequence (P11511 whole entry, looked up): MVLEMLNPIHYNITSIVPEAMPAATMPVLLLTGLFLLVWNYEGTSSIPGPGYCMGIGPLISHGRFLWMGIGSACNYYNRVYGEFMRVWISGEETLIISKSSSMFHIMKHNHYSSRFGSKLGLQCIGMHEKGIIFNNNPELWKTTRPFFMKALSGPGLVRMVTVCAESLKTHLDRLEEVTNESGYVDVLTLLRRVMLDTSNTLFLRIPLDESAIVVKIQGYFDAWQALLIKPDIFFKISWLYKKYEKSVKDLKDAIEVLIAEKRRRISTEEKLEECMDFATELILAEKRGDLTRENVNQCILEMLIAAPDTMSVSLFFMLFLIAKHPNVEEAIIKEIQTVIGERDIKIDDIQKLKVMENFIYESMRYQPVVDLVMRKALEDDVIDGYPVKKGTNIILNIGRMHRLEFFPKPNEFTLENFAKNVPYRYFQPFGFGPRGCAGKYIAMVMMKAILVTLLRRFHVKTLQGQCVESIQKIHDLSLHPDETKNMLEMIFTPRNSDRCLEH
# Estrogen receptor (Homo sapiens), sequence (P03372 whole entry, looked up): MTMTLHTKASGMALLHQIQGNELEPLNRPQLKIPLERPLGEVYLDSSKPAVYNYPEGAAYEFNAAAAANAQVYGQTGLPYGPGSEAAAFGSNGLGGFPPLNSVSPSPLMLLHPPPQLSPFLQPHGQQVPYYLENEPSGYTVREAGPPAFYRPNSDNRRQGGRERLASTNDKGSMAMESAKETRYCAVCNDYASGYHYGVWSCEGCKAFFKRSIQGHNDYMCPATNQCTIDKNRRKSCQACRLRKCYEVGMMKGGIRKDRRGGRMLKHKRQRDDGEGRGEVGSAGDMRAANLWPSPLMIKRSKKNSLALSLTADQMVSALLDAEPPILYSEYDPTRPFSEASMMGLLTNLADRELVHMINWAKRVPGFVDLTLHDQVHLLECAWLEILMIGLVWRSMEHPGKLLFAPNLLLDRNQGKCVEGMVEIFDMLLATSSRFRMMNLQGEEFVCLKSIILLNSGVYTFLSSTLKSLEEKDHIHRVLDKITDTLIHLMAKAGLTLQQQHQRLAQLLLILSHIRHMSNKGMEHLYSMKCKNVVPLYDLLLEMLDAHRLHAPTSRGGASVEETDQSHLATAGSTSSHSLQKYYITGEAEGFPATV
Structure (SMILES),Potency [1],Potency [2],outcome [3],Potency [4],Potency [5],Potency [6],Potency [7],outcome [8],Potency [9],outcome [10]
CCCCN=C(N)N=C(N)N,inactive,inactive,inactive,inactive,inactive,inactive,16.8 µM (active),inactive,inactive,inactive
CC(C)(C)C(=O)CC(=O)C(C)(C)C,inactive,inactive,inactive,inactive,inactive,inactive,inactive,inactive,inactive,inactive
O=S(=O)(O)CC(O)CCl (stereo not drawn),inactive,inactive,inactive,inactive,inactive,inactive,inactive,inactive,inactive,inactive
C=COCCCCO,inactive,inactive,inactive,inactive,inactive,inactive,inactive,inactive,inactive,inactive
C=CCCCCCCCCOC(C)=O,inactive,inactive,inactive,inactive,inactive,inactive,inactive,inactive,inactive,inactive
CC(=O)SCC(CC(=O)c1ccc(C)cc1)C(=O)O (stereo not drawn),inactive,inactive,inactive,inactive,inactive,inactive,inactive,inactive,inactive,inactive
Clc1cc(Cl)c(Cl)c(Cl)c1Cl,inactive,inactive,inactive,inactive,inactive,inactive,inactive,inactive,inactive,inactive
CCC(C)(C)C,inactive,inactive,inactive,inactive,inactive,inactive,inactive,inactive,inactive,
Cc1ccc(N)nc1,inactive,inactive,inactive,inactive,inactive,inactive,inactive,inactive,inactive,inactive
CCCCCCCCCCCCCCBr,inactive,inactive,inactive,inactive,inactive,inactive,inactive,inactive,inactive,inactive
CN(C)c1ccncc1,inactive,inactive,inactive,inactive,inactive,inactive,inactive,inactive,inactive,inactive
COC(=O)/C=C(\C)CCC=C(C)C,inactive,inactive,inactive,inactive,inactive,inactive,inactive,inactive,inactive,
CCCC(=O)OC,inactive,inactive,inactive,inactive,inactive,inactive,inactive,inactive,inactive,inactive
CCCCN(CCCC)CCCCCCN(CCCC)CCCC,inactive,inactive,inactive,inactive,inactive,inactive,inactive,inactive,inactive,inactive
CC(C)(C)C(=O)CCc1ccc(Cl)cc1,inactive,inactive,inactive,inactive,inactive,inactive,inactive,inactive,inactive,inactive
N#Cc1ccccc1C#N,inactive,inactive,inactive,inactive,inactive,inactive,inactive,inactive,inactive,inactive
O=C(O)Cc1ccccc1Oc1ccc(Cl)cc1Cl,inactive,inactive,inactive,inactive,inactive,inactive,inactive,inactive,inactive,inactive
CCC(=O)OCCOc1ccccc1,inactive,inactive,inactive,inactive,inactive,inactive,inactive,inactive,inactive,inactive
Cc1ccccc1OCC(=O)O,inactive,inactive,inactive,inactive,inactive,inactive,inactive,inactive,inactive,inactive
OCCC(F)(F)C(F)(F)C(F)(F)C(F)(F)C(F)(F)C(F)(F)F,inactive,inactive,inactive,inactive,inactive,inactive,inactive,inactive,inactive,inactive
COc1cc(OC)cc(OC)c1,inactive,inactive,inactive,inactive,inactive,inactive,inactive,inactive,inactive,inactive
CC(C)(O)c1ccc(C(C)(C)O)cc1,inactive,inactive,inactive,inactive,inactive,inactive,inactive,inactive,inactive,inactive
CC(O)CCCCn1c(=O)c2c(ncn2C)n(C)c1=O (stereo not drawn),inactive,inactive,inactive,inactive,inactive,inactive,inactive,inactive,inactive,inactive
Cc1cc(O)c(Cl)cc1C,inactive,inactive,inactive,inactive,inactive,inactive,inactive,inactive,inactive,inactive
C/C=C(\C)C(=O)OC/C=C(\C)CCC=C(C)C,inactive,inactive,inactive,inactive,inactive,inactive,inactive,inactive,inactive,inactive

# — PubChem BioAssay (Tox21)
